According to PubChem BioAssay (NCI):
The panel holds about 83,000 compounds, 20% with a hit somewhere; the sample as a whole holds those more often.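 Assay: single dose, 48 h. Readout: percent growth (0 = no net growth; negative = cell death). Active: <10.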 The source made the active and inactive calls.

Assays:
Experiment in all cases: NCI-60 one-dose screen, 48 h (100 = growth as untreated, 0 = no growth, -100 = all killed)
Settings in all cases: 10 µM unless noted
T-47D breast = tested on: T-47D breast
BT-549 breast = tested on: BT-549 breast
MDA-MB-435 melanoma = tested on: MDA-MB-435 melanoma
SW-620 colon = tested on: SW-620 colon
MCF7 breast = tested on: MCF7 breast
HCT-116 colon = tested on: HCT-116 colon
HCC-2998 colon = tested on: HCC-2998 colon
KM12 colon = tested on: KM12 colon

Structure (SMILES) | growth (T-47D breast) | growth (BT-549 breast) | growth (MDA-MB-435 melanoma) | growth (SW-620 colon) | growth (MCF7 breast) | growth (HCT-116 colon) | growth (HCC-2998 colon) | growth (KM12 colon)
Cc1ccc(-c2nc(N3CCN(CC(=O)Nc4ccc(Cl)c(C(F)(F)F)c4)CC3)c3ccccc3n2)cc1 | 74.7% (inactive) | 94.2% (inactive) | 94.6% (inactive) | 91.7% (inactive) | 74.7% (inactive) | 79.2% (inactive) | 112% (inactive) | 94.2% (inactive)
c1cc(NCCc2ccncc2)nc(-n2cnc3ccccc32)c1 | 80.4% (inactive) | 98.4% (inactive) | 95.8% (inactive) | 94.2% (inactive) | 84.2% (inactive) | 81.7% (inactive) | 104% (inactive) | 53.3% (inactive)
COc1ccc(C2=Nn3c(nnc3-c3cc(Cl)cc(Cl)c3Cl)SC2)cc1 | 68.6% (inactive) | -31.2% (active) | -46.7% (active) | 20.2% (inactive) | 7.11% (active) | -27% (active) | -57.9% (active) | 6.48% (active)
COC1=C(C)C(=O)c2c(c(CCCl)c3n2CCC3O)C1=O (configuration not stated) | 81.2% (inactive) | -30.4% (active) | -72.7% (active) | 8.6% (active) | -14.2% (active) | 9.41% (active) | -39.1% (active) | 0.859% (active)
O=C1CCC/C=C\C[C@H]2C=CC(=O)/C2=C/C[C@H](CCc2cccc(C(F)(F)F)c2)O1 | -28% (active) | -29.3% (active) | -42.1% (active) | -32% (active) | -6.2% (active) | -82% (active) | -74.4% (active) | -63.5% (active)
Cc1nc(/N=C(\N)NC(=O)Nc2ccccc2Cl)sc1C | 34.7% (inactive) | 69.3% (inactive) | -25.6% (active) | 36.3% (inactive) | 23.6% (inactive) | 28.5% (inactive) | 33.4% (inactive) | 40.3% (inactive)
OC(COc1ccccc1Cl)CN1CCN(c2cccc(Cl)c2)CC1 (configuration not stated) | 109% (inactive) | 95.5% (inactive) | 109% (inactive) | 110% (inactive) | 93.8% (inactive) | 98.3% (inactive) | 114% (inactive) | 104% (inactive)
CCN(CC)CCCNc1nc2ccccc2c2c(=O)c3cc(Cl)ccc3sc12 | 61.3% (inactive) | 91.2% (inactive) | -4.23% (active) | 14.3% (inactive) | 44.4% (inactive) | 20.2% (inactive) | 26.5% (inactive) | 27% (inactive)
C=C1C(=O)O[C@H]2[C@H]1CC/C(COC(=O)CCC(=O)NCCOCCOCC(=O)Nc1ccc(OC)c(C(N)=O)c1O)=C\CC[C@@]1(C)O[C@@H]21 | 87.1% (inactive) | 85.9% (inactive) | 97.8% (inactive) | 64.2% (inactive) | 74.6% (inactive) | 69.5% (inactive) | 112% (inactive) | 102% (inactive)
Cc1cc2nc3cc(C)c(N)cc3[n+](-c3ccccc3)c2cc1N | 14% (inactive) | 18.5% (inactive) | 67.2% (inactive) | 72.9% (inactive) | 32.7% (inactive) | 33.1% (inactive) | 56.6% (inactive) | 28% (inactive)
CNCCCNc1nc2ccccc2c2c(=O)c3cc(OC)ccc3sc12 | 81.7% (inactive) | 89.2% (inactive) | 37.3% (inactive) | -50.3% (active) | 59.4% (inactive) | 10.3% (inactive) | -71% (active) | 35.3% (inactive)
Cc1[nH]c(C(=O)Nc2ccc(C(=O)NCCN)cc2OC(C)C)c(Cl)c1Cl | -1.29% (active) | 103% (inactive) | -17.6% (active) | -89% (active) | 5.44% (active) | -50.1% (active) | -41.7% (active) | 8.19% (active)
[O-][n+]1c2ccccc2[n+]([O-])c2c3ccccc3[nH]c21 | 2.23% (active) | 81.3% (inactive) | 110% (inactive) | 45.4% (inactive) | 19.4% (inactive) | 10.3% (inactive) | 69.2% (inactive) | 90.1% (inactive)
COc1ccc(-c2csc(NC(=O)N3CCN(c4cc5c(cc4F)c(=O)c(C(=O)O)cn5C4CC4)CC3)n2)cc1 | 5.11% (active) | -13.5% (active) | 3.67% (active) | 15.7% (inactive) | 3.38% (active) | 5.37% (active) | 31% (inactive) | 3.67% (active)
CCCCOc1nc2ccc(OC)cc2cc1-c1cc(-c2ccc(Cl)cc2)nc(-c2ccc(Cl)cc2)c1 | 97.4% (inactive) | 105% (inactive) | 107% (inactive) | 102% (inactive) | 97.5% (inactive) | 102% (inactive) | 109% (inactive) | 104% (inactive)
Cc1ccc(/C=C2\Oc3ccc(O)c(O)c3C2=O)cc1 | 47.3% (inactive) | 43.1% (inactive) | 82.4% (inactive) | 30.7% (inactive) | 31.6% (inactive) | 17.8% (inactive) | 70.2% (inactive) | 77% (inactive)
COc1cc(/C=N/NC(=O)c2ccc(C)nc2)cc(OC)c1OC | 104% (inactive) | 105% (inactive) | 109% (inactive) | 95.6% (inactive) | 103% (inactive) | 110% (inactive) | 106% (inactive) | 97.8% (inactive)
CC1(C)C2CC1C1(/C=N/NC(N)=S)C(C2)C(C#N)(C#N)C1(C#N)C#N (configuration not stated) | 64.1% (inactive) | 96.3% (inactive) | 88.6% (inactive) | 50% (inactive) | 59.2% (inactive) | 40.7% (inactive) | 94.1% (inactive) | 95.7% (inactive)
O=C(Nc1ccc(I)cc1F)c1cc(I)ccc1O | -0.561% (active) | -9.42% (active) | 2.77% (active) | 10.8% (inactive) | 3.31% (active) | 5.17% (active) | 17.6% (inactive) | 2.37% (active)
O=[N+]([O-])c1ccccc1NCSc1ccc(Cl)cc1 | 93.3% (inactive) | 69.2% (inactive) | 93.8% (inactive) | 101% (inactive) | 91.9% (inactive) | 83.8% (inactive) | 84.3% (inactive) | 79.2% (inactive)
N#CC1=C(N)Oc2c(sc3c(Br)cccc23)C1c1ccc([N+](=O)[O-])cc1 (configuration not stated) | 64.9% (inactive) | 28.8% (inactive) | -58.4% (active) | 18.1% (inactive) | 10.2% (inactive) | 8.77% (active) | 10.2% (inactive) | 8.9% (active)
COc1nc2ccc(C)cc2cc1-c1nc2c(cnn2-c2ccc(Br)cc2)c(=O)[nH]1 | 58.3% (inactive) | 91.2% (inactive) | -27.1% (active) | 28.6% (inactive) | 21.8% (inactive) | 13.7% (inactive) | 88.4% (inactive) | 25% (inactive)
CC1(C)C2CC1C1(/C=N\Nc3ccccc3)C(C2)C(C#N)(C#N)C1(C#N)C#N (configuration not stated) | 72.6% (inactive) | 107% (inactive) | 104% (inactive) | 101% (inactive) | 94.8% (inactive) | 83.9% (inactive) | 94.6% (inactive) | 81.3% (inactive)
NCCCNc1nc2ccc(Cl)cc2c2c(=O)c3cc(F)ccc3sc12 | 76.3% (inactive) | 106% (inactive) | 30.8% (inactive) | -79% (active) | 47.2% (inactive) | -47.8% (active) | -40.8% (active) | 11.8% (inactive)
Cn1cc(-c2cc3ncnc(Nc4ccc(CC(=O)Nc5cc(C(C)(C)C)nn5C)cc4)c3s2)cn1 | 12.1% (inactive) | 45.7% (inactive) | 58.4% (inactive) | 63% (inactive) | 54.8% (inactive) | 39.2% (inactive) | 80.8% (inactive) | 16.7% (inactive)
c1ccc(Cc2nn3cc(-c4ccccc4)nc3s2)cc1 | 87.6% (inactive) | 102% (inactive) | 114% (inactive) | 109% (inactive) | 87.2% (inactive) | 78.9% (inactive) | 103% (inactive) | 96.5% (inactive)
COc1cc2cc(Oc3ccc(NC(=O)Nc4ccc(Cl)c(Cl)c4)cc3)c(C)nc2cc1OCCN1CCOCC1 | 75.1% (inactive) | 72.5% (inactive) | 91.8% (inactive) | 104% (inactive) | 60.1% (inactive) | 86.1% (inactive) | 116% (inactive) | 91.7% (inactive)
CN1CCN(c2ccc(-c3cnc4c(-c5csc6ccccc56)cnn4c3)cc2)CC1 | -7.17% (active) | -39.3% (active) | -46.1% (active) | -5.95% (active) | -22.5% (active) | -23.8% (active) | 24.8% (inactive) | -3.74% (active)
C/C(=C(/c1ccccc1)c1ccc(N2C(=O)c3cccc4c(N5CCN(C)CC5)ccc(c34)C2=O)cc1)c1ccccc1 | 65.3% (inactive) | 99.6% (inactive) | 88.2% (inactive) | 80.2% (inactive) | 59% (inactive) | 49.4% (inactive) | 99.8% (inactive) | 79.8% (inactive)
